Measured values published in PubChem BioAssay (Tox21).
Several values for one entry are separate records, joined by “and”; a condition that tells them apart may be missing. Identical values can stand only once. Inconclusive results are not listed. Where a structure was tested more than once in an assay, its records may differ in their call. Activity calls are given as the source filed them. Unless noted, the call rests on the fitted dose curve; in most records, active means well fitted curve in the direction sought with a large enough effect in the repeat runs; inconclusive means weak or mixed curves; inactive means no such curve, though single readings can be large; an effect the other way counts as inactive or inconclusive.

Columns and labels:
[1] = qHTS assay for small molecule agonists of the p53 signaling pathway (AID 651631; calls by dose curve; further: nearly all actives have a fitted effect of over 15% in size)
Outline: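 Fluorescence intensity from cleaved LiveBLAzer B/G substrate (2 h, room temperature) served as the signal. Beforehand, HCT-116 reporter cells bearing p53 response elements were treated 16 h at 37 °C with DMSO-dissolved compounds.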

[2] = qHTS assay for small molecules that induce genotoxicity in human embryonic kidney cells expressing luciferase-tagged ATAD5 (AID 651632); further: nearly all actives have a fitted effect of over 15% in size
Outline: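 Concentration-response screen for ATAD5 upregulation in HEK293T luciferase reporter cells; 16 hr treatment at 37C, then luminescence after 30 min with Amplite at room temperature.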

[3] = qHTS assay for small molecule agonists of the p53 signaling pathway - cell viability (AID 651633; calls by dose curve; further: nearly all actives have a fitted effect of over 30% in size; further: potency means the concentration at half of the fitted maximal effect)
Outline: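 Viability counter-read: CellTiter-Glo luminescence (30 min, room temperature) in the same p53RE-bla plates. These plates had been exposed to compounds for 16 h at 37 C.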

[4] = qHTS assay for small molecules that induce genotoxicity in human embryonic kidney cells expressing luciferase-tagged ATAD5 - cell viability (AID 651634; calls by dose curve; further: nearly all actives have a fitted effect of over 25% in size)
Outline: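 15.5 hr compound or vehicle exposure of HEK293T cells expressing luciferase-tagged ATAD5 at 37C; live-cell protease activity is read by fluorescence after 30 min of CellTiter-Fluor.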

[5] = qHTS assay for small molecule disruptors of the mitochondrial membrane potential - cell viability (AID 720634; calls by dose curve; further: nearly all actives have a fitted effect of over 20% in size; further: potency means the concentration at half of the fitted maximal effect)
Outline: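 In this qHTS format, HepG2 cells plated overnight were pinned with compound, incubated 1 hr, and assayed for ATP luminescence with CellTiter-Glo after m-MPI dye addition.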

[6] = qHTS assay for small molecule disruptors of the mitochondrial membrane potential (AID 720635)
Outline: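 Mitochondrial membrane potential tracked with Mito-MPS dye, red aggregates (ex 540/em 590 nm) against green monomers (ex 490/em 535 nm). Compound treatment 1 hr at 37C, dye 30 min in HepG2.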

[7] = qHTS assay to test for compound auto fluorescence at 590 nm (red) in HepG2 cells (AID 720674)
Outline: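 Red autofluorescence (Ex/Em 540/590 nm, Rose Bengal sodium equivalents) was measured in HepG2 cells, 2,000 per well in MEM plus 10% FBS, plated overnight at 37 C. Readings were taken 1 hr after adding 23 nL compound or DMSO, at 37 C and 5% CO2.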

[8] = qHTS assay to test for compound auto fluorescence at 535 nm (green) in HepG2 cells (AID 720675)
[9] = qHTS assay to test for compound auto fluorescence at 460 nm (blue) in HEK293 cells (AID 720678)
Outline: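 HEK293 cells (2,000 per well, medium with 10% dialyzed FBS) attached for 4-5 hr at 37C, then received compound and stood overnight at 37C, 5% CO2. Blue fluorescence was read at Ex/Em 405/460 nm and expressed relative to triamterene.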

[10] = qHTS assay to test for compound auto fluorescence at 590 nm (red) in HEK293 cells (AID 720679)
Outline: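 HEK293 cells (2,000/well, medium with 10% dialyzed FBS) attached for 4-5 hr at 37C, received 23 nL compound and were incubated overnight at 37C, 5% CO2. Red fluorescence was then read at 540/590nm Ex/Em, referenced to Rose Bengal sodium.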
On the % scale 0 is the no-effect control and ±100 the full control effect.

C[N+]1([O-])CCOCC1
inactive: Potency [1] | Potency [2] | Potency [3] | Potency [4] | Potency [5] | Potency [6] | outcome [7] | Potency [8] | Potency [9]

CC1COC(=O)O1 (stereo unspecified)
inactive: Potency [1] | Potency [2] | Potency [3] | Potency [4] | Potency [5] | Potency [6] | outcome [7] | Potency [8] | Potency [9]

CC(=O)OCC1=C(C(=O)O)N2C(=O)[C@@H](NC(=O)Cc3cccs3)[C@H]2SC1
inactive: Potency [1] | Potency [2] | Potency [3] | Potency [4] | Potency [5] | Potency [6] | outcome [7] | Potency [8] | Potency [9] | outcome [10]

OCCN1CCNCC1
inactive: Potency [1] | Potency [2] | Potency [3] | Potency [4] | Potency [5] | Potency [6] | outcome [7] | Potency [8] | Potency [9] | outcome [10]

NCCO
inactive: Potency [1] | Potency [2] | Potency [3] | Potency [4] | Potency [5] | outcome [7] | Potency [8] | Potency [9] | outcome [10]

NCCCCCC(=O)O
inactive: Potency [1] | Potency [2] | Potency [3] | Potency [4] | Potency [5] | Potency [6] | fluorescence, relative to Rose Bengal [7] -0.673% [at 18.6 µM] | fluorescence, % of fluorescein control [8] 0.0481% [at 18.6 µM] | fluorescence, % of triamterene [9] 0.0733% [at 18.6 µM]

NC(Cc1ccc(Cl)cc1)C(=O)O (stereo unspecified)
inactive: Potency [1] | Potency [2] | Potency [3] | Potency [4] | Potency [5] | outcome [7] | Potency [8] | Potency [9]

CNC1(C)C2CCC(C2)C1(C)C (stereo unspecified)
inactive: Potency [1] | Potency [2] | Potency [3] | Potency [4] | Potency [5] | Potency [6] | outcome [7] | Potency [8] | Potency [9] | outcome [10]

NC(N)=Nc1nc(CSCC/C(N)=N/S(N)(=O)=O)cs1
inactive: Potency [1] | Potency [2] | Potency [3] | Potency [4] | Potency [5] | Potency [6] | outcome [7] | Potency [8] | Potency [9]

O=C(O)c1cc(Cl)cc(Cl)c1
inactive: Potency [1] | Potency [2] | Potency [3] | Potency [4] | Potency [5] | Potency [6] | outcome [7] | Potency [8] | Potency [9] | outcome [10]

C=C(C)C1CC=C(C)C(OC(C)=O)C1 (stereo unspecified)
inactive: Potency [1] | Potency [2] | Potency [3] | Potency [4] | Potency [5] | Potency [6] | outcome [7] | Potency [8] | Potency [9] | outcome [10]

Cc1cccc([N+](=O)[O-])c1C(=O)O
inactive: Potency [1] | Potency [2] | Potency [3] | Potency [4] | Potency [5] | Potency [6] | outcome [7] | Potency [8] | Potency [9] | outcome [10]

C=CS(=O)(=O)O
inactive: Potency [1] | Potency [2] | Potency [3] | Potency [4] | Potency [5] | outcome [7] | Potency [8] | Potency [9] | outcome [10]

CCn1cc(C(=O)O)c(=O)c2cc(F)c(N3CCNC(C)C3)c(F)c21 (stereo unspecified)
inactive: Potency [1] | Potency [2] | Potency [3] | Potency [4] | Potency [5] | Potency [6] | outcome [7] | Potency [8] | Potency [9] | outcome [10]

OCCOCCN1CCN(C(c2ccccc2)c2ccc(Cl)cc2)CC1 (stereo unspecified)
inactive and 60.3 µM (active): Potency [3]
inactive: Potency [1] | Potency [2] | Potency [4] | Potency [5] | outcome [7] | Potency [8] | Potency [9] | outcome [10]

Cc1cccc(O)c1C
inactive: Potency [1] | Potency [2] | Potency [3] | Potency [4] | Potency [5] | Potency [6] | outcome [7] | Potency [8] | Potency [9]

CC(C(O)c1ccc(O)cc1)N1CCC(Cc2ccccc2)CC1 (stereo unspecified)
inactive: Potency [1] | Potency [2] | Potency [3] | Potency [4] | Potency [5] | outcome [7] | Potency [8] | Potency [9] | outcome [10]

CCOC(=O)C(C)C(C)=O (stereo unspecified)
inactive: Potency [1] | Potency [2] | Potency [3] | Potency [4] | Potency [5] | Potency [6] | outcome [7] | Potency [8] | Potency [9] | outcome [10]

O=S(=O)(O)c1ccc2nc(-c3ccccc3)[nH]c2c1
active: Potency [3] 9.44 µM and 26 µM | Potency [5] 9.44 µM and 26 µM
inactive: Potency [1] | Potency [2] | Potency [4] | Potency [6] | outcome [7] | Potency [8] | Potency [9]

CCCCC/C=C/CC1CC(=O)OC1=O (stereo unspecified)
inactive: Potency [1] | Potency [2] | Potency [3] | Potency [4] | Potency [5] | outcome [7] | Potency [8] | Potency [9] | outcome [10]

CC(C)C(=O)c1c(C(C)C)nn2ccccc12
inactive: Potency [1] | Potency [2] | Potency [3] | Potency [4] | Potency [5] | Potency [6] | outcome [7] | Potency [8] | Potency [9]
